Reference: paper PMC7862700, “An all-to-all approach to the identification of sequence-specific readers for epigenetic DNA modifications on cytosine”

Experiments:
Test in all cases: DAPPL (digital affinity profiling via proximity ligation, sequencing); 10 mM Tris-HCl pH 7.5, 50 mM NaCl, 1 mM DTT, 4% glycerol, room temperature, 30 min; GST-TFs on glutathione beads, 16-mer random dsDNA library, 0.1% formaldehyde crosslink after washing; high values mean tight binding
Conditions in all cases: protein: recombinant; tags: N-terminal GST; dsDNA, one strand shown
ERF = target: T1, ERF (Homo sapiens, UniProt P50548 1-548)
T1 sequence: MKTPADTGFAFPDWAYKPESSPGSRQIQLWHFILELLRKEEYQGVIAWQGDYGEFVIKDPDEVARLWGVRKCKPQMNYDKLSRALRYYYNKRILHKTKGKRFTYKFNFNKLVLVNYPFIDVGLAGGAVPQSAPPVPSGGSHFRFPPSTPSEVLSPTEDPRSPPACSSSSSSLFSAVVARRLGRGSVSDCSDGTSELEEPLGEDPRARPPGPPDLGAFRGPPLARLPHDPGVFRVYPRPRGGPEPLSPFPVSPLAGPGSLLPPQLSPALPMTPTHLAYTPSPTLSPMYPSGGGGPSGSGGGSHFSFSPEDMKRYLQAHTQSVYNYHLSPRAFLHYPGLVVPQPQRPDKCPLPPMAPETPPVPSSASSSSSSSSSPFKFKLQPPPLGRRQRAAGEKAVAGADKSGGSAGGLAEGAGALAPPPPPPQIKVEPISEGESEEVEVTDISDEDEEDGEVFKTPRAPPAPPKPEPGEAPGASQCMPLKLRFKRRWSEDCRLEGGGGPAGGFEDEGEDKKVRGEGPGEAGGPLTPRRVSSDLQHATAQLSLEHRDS
Outline: (§1)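 Pools of DNA-barcoded human transcription factors, expressed in yeast as GST fusions on glutathione beads and combined with a tag-only sample, were incubated with 200 nmole of a 16-mer random double-stranded DNA library. Incubation took 30 min at room temperature in Tris/NaCl/DTT/glycerol buffer and was followed by washing, 0.1% formaldehyde crosslinking, proximity ligation (BsaI/T4 ligase, 1 h, 37 °C), PCR amplification and sequencing on an Illumina NextSeq500. Binding signal is the ratio of a hexamer's read frequency for a factor to its frequency for the tag-only sample.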

ETV3L = target: T2, ETV3L (Homo sapiens, UniProt Q6ZN32 1-361)
T2 sequence: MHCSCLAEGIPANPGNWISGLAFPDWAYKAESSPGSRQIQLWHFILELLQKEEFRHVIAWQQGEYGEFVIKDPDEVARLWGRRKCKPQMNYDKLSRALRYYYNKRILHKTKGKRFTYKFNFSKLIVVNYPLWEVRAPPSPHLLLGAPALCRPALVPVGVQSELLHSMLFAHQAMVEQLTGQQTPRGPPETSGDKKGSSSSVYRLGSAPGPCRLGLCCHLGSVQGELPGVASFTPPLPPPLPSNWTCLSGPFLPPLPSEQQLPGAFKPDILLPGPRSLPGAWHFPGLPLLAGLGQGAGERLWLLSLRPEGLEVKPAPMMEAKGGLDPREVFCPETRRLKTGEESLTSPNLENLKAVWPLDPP
Outline: as §1

ETS2 = target: T3, ETS2 (Homo sapiens, UniProt P15036 1-469)
T3 sequence: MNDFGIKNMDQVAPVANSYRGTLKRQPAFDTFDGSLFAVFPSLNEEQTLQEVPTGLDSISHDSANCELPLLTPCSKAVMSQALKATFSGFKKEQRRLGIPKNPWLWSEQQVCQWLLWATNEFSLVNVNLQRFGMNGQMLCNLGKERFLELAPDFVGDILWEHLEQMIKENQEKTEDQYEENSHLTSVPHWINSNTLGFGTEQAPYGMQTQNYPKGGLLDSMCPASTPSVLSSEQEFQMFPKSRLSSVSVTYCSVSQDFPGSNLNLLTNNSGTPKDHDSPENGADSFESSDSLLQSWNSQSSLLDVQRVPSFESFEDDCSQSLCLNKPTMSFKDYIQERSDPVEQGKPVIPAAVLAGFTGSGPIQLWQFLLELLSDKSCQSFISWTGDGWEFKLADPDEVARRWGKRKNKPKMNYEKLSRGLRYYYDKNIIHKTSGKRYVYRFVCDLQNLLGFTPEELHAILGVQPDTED
Outline: as §1

SPDEF = target: T4, SPDEF (Homo sapiens, UniProt O95238 1-335)
T4 sequence: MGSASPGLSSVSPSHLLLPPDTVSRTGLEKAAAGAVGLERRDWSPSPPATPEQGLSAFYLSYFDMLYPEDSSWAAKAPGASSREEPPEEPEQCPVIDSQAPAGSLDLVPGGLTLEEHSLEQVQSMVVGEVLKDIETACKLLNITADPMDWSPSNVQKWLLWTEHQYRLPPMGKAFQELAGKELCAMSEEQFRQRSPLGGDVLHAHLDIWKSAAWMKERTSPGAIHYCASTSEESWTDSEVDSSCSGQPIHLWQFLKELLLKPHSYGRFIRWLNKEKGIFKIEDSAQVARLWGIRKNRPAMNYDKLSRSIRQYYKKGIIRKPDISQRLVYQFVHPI
Outline: as §1

ETV7 = target: T5, ETV7 (Homo sapiens, UniProt Q9Y603 1-341)
T5 sequence: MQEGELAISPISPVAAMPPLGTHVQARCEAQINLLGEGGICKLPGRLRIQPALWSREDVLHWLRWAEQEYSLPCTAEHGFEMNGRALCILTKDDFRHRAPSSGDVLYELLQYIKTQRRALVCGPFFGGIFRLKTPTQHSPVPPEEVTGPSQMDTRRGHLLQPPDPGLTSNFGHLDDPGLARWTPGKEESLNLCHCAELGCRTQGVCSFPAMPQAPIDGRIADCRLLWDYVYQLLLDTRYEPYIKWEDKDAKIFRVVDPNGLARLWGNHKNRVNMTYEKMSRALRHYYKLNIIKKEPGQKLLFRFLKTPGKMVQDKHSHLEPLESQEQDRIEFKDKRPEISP
Outline: as §1

ELF5 = target: T6, ELF5 (Homo sapiens, UniProt Q9UKW6-2 1-255)
T6 sequence: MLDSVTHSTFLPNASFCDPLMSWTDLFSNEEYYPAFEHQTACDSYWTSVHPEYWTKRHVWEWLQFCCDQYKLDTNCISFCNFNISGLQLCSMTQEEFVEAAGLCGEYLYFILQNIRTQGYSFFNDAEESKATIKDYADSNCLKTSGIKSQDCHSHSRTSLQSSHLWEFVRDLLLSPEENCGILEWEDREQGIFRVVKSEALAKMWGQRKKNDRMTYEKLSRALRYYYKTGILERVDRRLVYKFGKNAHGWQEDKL
Outline: as §1

ETV3 = target: T7, ETV3 (Homo sapiens, UniProt P41162-2 1-143)
T7 sequence: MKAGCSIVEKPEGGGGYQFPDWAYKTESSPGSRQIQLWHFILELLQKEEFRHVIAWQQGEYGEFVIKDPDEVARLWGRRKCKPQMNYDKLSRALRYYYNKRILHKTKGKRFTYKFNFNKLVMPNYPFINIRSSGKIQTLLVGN
Outline: as §1

ETV6 = ETV6 (Homo sapiens, UniProt P41212 1-452)
ETV6, sequence (P41212 whole entry): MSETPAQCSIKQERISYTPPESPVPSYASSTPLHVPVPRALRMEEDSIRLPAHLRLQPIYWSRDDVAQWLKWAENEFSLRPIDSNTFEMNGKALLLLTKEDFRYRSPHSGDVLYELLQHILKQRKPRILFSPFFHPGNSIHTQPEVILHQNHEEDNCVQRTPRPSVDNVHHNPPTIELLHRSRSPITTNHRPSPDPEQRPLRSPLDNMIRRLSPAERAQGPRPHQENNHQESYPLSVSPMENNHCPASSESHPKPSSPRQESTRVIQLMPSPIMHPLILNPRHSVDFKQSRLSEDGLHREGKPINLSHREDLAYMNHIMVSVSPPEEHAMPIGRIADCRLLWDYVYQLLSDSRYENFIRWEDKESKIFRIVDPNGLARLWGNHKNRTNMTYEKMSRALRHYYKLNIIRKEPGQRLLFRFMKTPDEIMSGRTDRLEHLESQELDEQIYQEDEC
Outline: as §1

TTTGAC
binding signal (ERF): 1.49 fold enrichment (6-mer frequency, TF over GST control) | binding signal (ETV3L): 1.35 fold enrichment (6-mer frequency, TF over GST control) | binding signal (ETS2): 1.33 fold enrichment (6-mer frequency, TF over GST control) | binding signal (SPDEF): 1.48 fold enrichment (6-mer frequency, TF over GST control) | binding signal (ETV7): 1.58 fold enrichment (6-mer frequency, TF over GST control) | binding signal (ELF5): 1.34 fold enrichment (6-mer frequency, TF over GST control) | binding signal (ETV3): 1.38 fold enrichment (6-mer frequency, TF over GST control) | binding signal (ETV6): 1.4 fold enrichment (6-mer frequency, TF over GST control)

CAAAAT
binding signal (ERF): 1.33 fold enrichment (6-mer frequency, TF over GST control) | binding signal (ETV3L): 1.19 fold enrichment (6-mer frequency, TF over GST control) | binding signal (ETS2): 1.2 fold enrichment (6-mer frequency, TF over GST control) | binding signal (SPDEF): 1.1 fold enrichment (6-mer frequency, TF over GST control) | binding signal (ETV7): 1.28 fold enrichment (6-mer frequency, TF over GST control) | binding signal (ELF5): 1.13 fold enrichment (6-mer frequency, TF over GST control) | binding signal (ETV3): 1.12 fold enrichment (6-mer frequency, TF over GST control) | binding signal (ETV6): 1.26 fold enrichment (6-mer frequency, TF over GST control)

CCCATA
binding signal (ERF): 1.19 fold enrichment (6-mer frequency, TF over GST control) | binding signal (ETV3L): 1.34 fold enrichment (6-mer frequency, TF over GST control) | binding signal (ETS2): 1.29 fold enrichment (6-mer frequency, TF over GST control) | binding signal (SPDEF): 1.19 fold enrichment (6-mer frequency, TF over GST control) | binding signal (ETV7): 1.19 fold enrichment (6-mer frequency, TF over GST control) | binding signal (ELF5): 1.25 fold enrichment (6-mer frequency, TF over GST control) | binding signal (ETV3): 1.21 fold enrichment (6-mer frequency, TF over GST control) | binding signal (ETV6): 1.31 fold enrichment (6-mer frequency, TF over GST control)

CTCTGT
binding signal (ERF): 1.5 fold enrichment (6-mer frequency, TF over GST control) | binding signal (ETV3L): 1.33 fold enrichment (6-mer frequency, TF over GST control) | binding signal (ETS2): 1.5 fold enrichment (6-mer frequency, TF over GST control) | binding signal (SPDEF): 1.45 fold enrichment (6-mer frequency, TF over GST control) | binding signal (ETV7): 1.43 fold enrichment (6-mer frequency, TF over GST control) | binding signal (ELF5): 1.37 fold enrichment (6-mer frequency, TF over GST control) | binding signal (ETV3): 1.43 fold enrichment (6-mer frequency, TF over GST control) | binding signal (ETV6): 1.44 fold enrichment (6-mer frequency, TF over GST control)

ATCGAA
binding signal (ERF): 1.18 fold enrichment (6-mer frequency, TF over GST control) | binding signal (ETV3L): 1.16 fold enrichment (6-mer frequency, TF over GST control) | binding signal (ETS2): 1.2 fold enrichment (6-mer frequency, TF over GST control) | binding signal (SPDEF): 1.09 fold enrichment (6-mer frequency, TF over GST control) | binding signal (ETV7): 1.25 fold enrichment (6-mer frequency, TF over GST control) | binding signal (ELF5): 1.05 fold enrichment (6-mer frequency, TF over GST control) | binding signal (ETV3): 1.03 fold enrichment (6-mer frequency, TF over GST control) | binding signal (ETV6): 1.05 fold enrichment (6-mer frequency, TF over GST control)

CCCGAT
binding signal (ERF): 1.22 fold enrichment (6-mer frequency, TF over GST control) | binding signal (ETV3L): 1.14 fold enrichment (6-mer frequency, TF over GST control) | binding signal (ETS2): 1.23 fold enrichment (6-mer frequency, TF over GST control) | binding signal (SPDEF): 1.11 fold enrichment (6-mer frequency, TF over GST control) | binding signal (ETV7): 1.24 fold enrichment (6-mer frequency, TF over GST control) | binding signal (ELF5): 1.24 fold enrichment (6-mer frequency, TF over GST control) | binding signal (ETV3): 1.21 fold enrichment (6-mer frequency, TF over GST control) | binding signal (ETV6): 1.06 fold enrichment (6-mer frequency, TF over GST control)

TCGCTA
binding signal (ERF): 1.16 fold enrichment (6-mer frequency, TF over GST control) | binding signal (ETV3L): 1.09 fold enrichment (6-mer frequency, TF over GST control) | binding signal (ETS2): 1.06 fold enrichment (6-mer frequency, TF over GST control) | binding signal (SPDEF): 1.03 fold enrichment (6-mer frequency, TF over GST control) | binding signal (ETV7): 1.12 fold enrichment (6-mer frequency, TF over GST control) | binding signal (ELF5): 1.06 fold enrichment (6-mer frequency, TF over GST control) | binding signal (ETV3): 1.01 fold enrichment (6-mer frequency, TF over GST control) | binding signal (ETV6): 1.04 fold enrichment (6-mer frequency, TF over GST control)
